High-throughput results deposited in PubChem by several laboratories.
Lmaj promast = Leishmania major promastigote growth inhibition | inhibition, % at 10 µM | 9% of 200,000 active | AID 1063 | Leishmania major promastigotes, resazurin fluorescence viability; in the data active = inhibition above about 50%;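 note: promastigotes grown with compound for 44 hours at 28 °C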
HCT116 bCat-KO = beta-catenin-lacking colon tumor cell growth suppression. 1.5% of 140,000 active. viability, % at 10 µM. HCT116 beta-catenin knockout viability, CellTiter-Glo, 60 h; hits give low values;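 active = viability at or under a set limit, the compound median less 4 SD, cut at about 6% in these data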;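 note: 0% = Hyamine 1622 control at 20 µM and 100% = untreated cell control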
Autophagy mod = autophagy modulation, high-content screen. AID 463193. 0.98% of 190,000 active. calls only at 10 µM (by protocol). MEF GFP-LC3 puncta imaging; test concentration mostly 10 µM;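 active = percentage of spot-positive cells more than 3 SD above its plate mean, without a fluorescence outlier flag or 80% toxicity; inconclusive = no clear call, values can overlap the other calls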;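 note: spot-positive cell cutoff set from DMSO-treated cells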
HCT116 PTEN-null = PTEN-deleted cell growth suppression; viability, % at 10 µM; 1.2% of 140,000 active; HCT116 PTEN-null viability, CellTiter-Glo, 60 h; hits give low values;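 active = viability at or below a set limit, 4 SD under the median of all tested compounds, cut at about 3.7% in these data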;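 note: PTEN knockout HCT116 line with beta catenin targeted HCT116 as companion control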
INS promoter inh = TRM-6 insulin promoter activity inhibition; 0.9% of 130,000 active; inhibition, % at 2 µM; TRM-6 cells (human fetal islet line), insulin promoter-eGFP reporter, imaging; reporter expression induced with tamoxifen;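 active = inhibition above the mean plus 3 SD, with well images judged a real hit on visual review, cut at about 60% in these data, passing the limit was not always enough; inconclusive = inhibition over the cutoff but images rejected on review; inactive = inhibition not above the cutoff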
Ins promoter up = MIN6 insulin promoter up-regulation; MIN6 insulin promoter-GFP reporter, high-content imaging; hits give high values; z-score at 5 µM; 0.3% of 190,000 active; AID 1625;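 active = z-score above 3 at 5 µM with at least 500 cells counted in the well; inconclusive = wells under 500 cells, flagged as cytotoxic or low count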
L major 1uM = L. major promastigote growth inhibition, 1 uM repeat; shares compounds with Lmaj promast; resazurin fluorescence, 48 h; inhibition, % at 1 µM; 13% of 1,100 active;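 active = inhibition above about 50% in both repeat tests, limit read from the data; inconclusive = one repeat under the set limit, the other over it; inactive = both repeats under the set limit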
* = called active by the depositor; i = inactive; ? = inconclusive; . = not tested or not shown; + = active, no number. Only some compounds are listed: those with a hit (about 9.6% of all), similar ones and a draw of the others.

SMILES	Lmaj promast	HCT116 bCat-KO	Autophagy mod	HCT116 PTEN-null	INS promoter inh	Ins promoter up	L major 1uM
O=C(NC1(C(F)(F)F)C(=O)Nc2c1c(=O)[nH]c(=O)n2-c1ccc(F)cc1)c1cccnc1 (configuration not stated)	-5	97	i	90	-25	0.92	.
Nc1nsc2ccccc12	100*	4.7*	i	4	0	-0.94	95*
Cc1[nH]c2ccccc2c1N=Nc1ccccc1C(=O)O	68*	86	i	89	15	-0.01	-5
CN(C)c1nc(-c2ccccn2)nnc1-c1ccccc1	100*	13	i	14	-4	-2.6	74*
c1ccc2c(c1)OC(CCCN1CCCCC1)c1ccccc1S2 (configuration not stated)	100*	52	i	30	-140	?	95*
CC(=O)OC1C(N2CCCCC2)c2c(ccc(/C=C/C(=O)N3CCCCC3)c2O)OC1(C)C (configuration not stated)	73*	.	i	.	.	-0.31	-22
CCOC(=O)c1nnn(-c2nonc2N)c1COc1c(C=O)cccc1OC	98*	84	i	82	8	-0.66	-1
O=C(CSc1cccc[n+]1[O-])c1ccc(Cl)s1	0	.	i	.	.	-0.05	.
Cc1cc(C(F)(F)F)nn1CC(=O)Nc1ccc(Br)c2cccnc12	96*	84	i	85	0	-0.09	-14
Nc1nc(-c2ccccn2)nc(N)c1Cc1c(F)cccc1Cl	101*	.	i	.	.	-0.57	.
CC1(C)C(CC2OCC(CN3CCCCC3)O2)[C@H]2CC[C@@H]1C2 (some centres not stated)	.	.	.	.	.	-0.2	.
COc1cc(CN2CCC(C(=O)NC3CCCC3)CC2)cc(Br)c1O	16	92	i	110	.	-0.09	.
Cc1nn(C)c(C)c1/C=N/NC(=O)c1csc2ccccc12	-3	91	i	82	-11	0.6	.
CCCCc1nc2ccccc2n1Cc1nnc2n1-c1ccccc1SC2	8	100	i	87	.	-0.96	.
COc1ccc(Cl)cc1NC(=S)N(Cc1cccnc1)Cc1ccco1	13	.	i	.	-33	-0.51	.
Cc1cccc(C)c1NC(=O)Cn1nnc(-c2ccc(N3CCOCC3)cc2)n1	-2	84	i	84	4	0.08	.
Cc1ccc(CN=C2Nc3ccccc3CS2)cc1	86*	83	i	89	-46	.	17
CCN(CC)CCOc1cc2c(nn1)Oc1ccccc1N2C	100*	87	i	99	-27	.	9
CCOC(=O)NC1(NCc2ccccc2)Oc2ccccc2O1	0	83	i	85	-67	-0.34	.
Cc1nc2ccccc2c(=O)n1NC(=O)c1c(O)c2ccccc2n(C)c1=O	.	.	.	.	.	0.37	.
Cc1nc2ccc(Cl)cc2c(-c2ccccc2)c1CC(=O)O	54*	91	i	94	-22	-0.39	-21
CCC(CC)NCC(O)COc1ccc(Br)cc1 (configuration not stated)	66*	.	i	.	.	-0.83	6
COc1cccc(CN2CCN(Cc3ccon3)CC2CCO)c1 (configuration not stated)	-4	.	i	.	.	-0.52	.
COc1cc2c3nnc(-c4ccc(F)cc4)c-3cn(Cc3ccc(F)cc3)c2cc1OC	97*	0.7*	+	0.8*	.	.	-17
COc1cc2c(cc1OC)C(/C(C#N)=N\O)=NC(C)(C)C2	1	94	i	88	14	-0.49	.
SMILES	Lmaj promast	HCT116 bCat-KO	Autophagy mod	HCT116 PTEN-null	INS promoter inh	Ins promoter up	L major 1uM
COc1ccc2[nH]cc(CCNC(=S)NCCc3ccccc3)c2c1	15	.	i	.	.	-0.05	.
O=C(c1ccco1)N1CCN(C(=O)c2oc(=O)c3ccccc3c2-c2ccccc2)CC1	-2	90	.	89	.	-1.2	.
O=C(CNc1cccc2ccccc12)N/N=C/c1ccc[nH]1	.	.	.	.	.	-0.76	.
COc1ccc(CC(=O)OCc2cc3ccccc3[nH]c2=O)cc1	-7	91	i	99	.	.	.
Cn1nc(C(F)(F)F)c2cc(NC(=O)OCc3ccc(C(C)(C)C)cc3)sc21	97*	81	i	74	-38	0.39	-14
Cc1ccc(S(=O)(=O)Nc2ccc3c(c2)nc(CN2CCCC2)n3C)cc1	29	95	i	93	-17	0.33	.
COc1ccccc1/C=C/CN1CCCC(CO)(Cc2cccc(Cl)c2)C1 (configuration not stated)	82*	.	i	.	.	0.31	42
N#Cc1c(N2CCCCC2)nc(N)c2c(N)nc3c(c12)CC(CCl)O3 (configuration not stated)	2	.	i	.	7	-2.7	.
O=C(/C=C1\NC2(CCCC2)Cc2ccccc21)N1CCOCC1	88*	85	i	86	-57	.	-2
Cc1ccc(-c2onc3ccc(C=O)cc23)cc1	81*	25	i	36	38	.	-11
Cc1ccc(Cn2c(SCC(C)C)nc3c2c(=O)[nH]c(=O)n3C)cc1	-1	78	i	86	-24	?	.
CSc1nc(C)c2c(c1C#N)CCCC2	62*	98	i	110	.	.	16
Nc1nn(-c2ccccc2)c(N)c1N=Nc1ccc2c(c1)OCO2	87*	17	i	23	-123	0.02	79*
CCN(CC)CCN(C)C1CCC(c2ccccc2)CC1 (configuration not stated)	94*	69	i	74	20	-0.15	76*
CC(C)CN(CC(C)C)c1nc(N)c(C#N)c(CC#N)c1C#N	6	79	i	70	41	-0.28	.
COc1ccc(-c2cc(Nc3ccccc3NC(=O)C(F)(F)F)n(CCC#N)n2)cc1	63*	90	i	97	60*	-0.76	-14
N#C/C(=N\Nc1ccc(Cl)cc1)C(=O)c1ccsc1	.	.	.	.	.	-0.48	.
Cc1nc2c(-c3ccc(Cl)cc3)c(C)[nH]n2c(=O)c1Cc1ccccc1	99*	.	i	.	.	?	-6
O=C(O)c1ccc(N=NN2CCCCCC2)cc1	59*	91	i	104	11	-0.3	-3
CCOC(=O)c1ccc(NC(=O)CN2C(=O)C3C4C=CC(C4)C3C2=O)cc1 (configuration not stated)	4	107	i	108	-37	0.99	.
Cc1ccc(NC(=O)c2ccc(Br)o2)cc1S(=O)(=O)N(C)C	60*	.	i	.	-85	0.03	-3
CCNc1nc(SCCOc2ccc(C)cc2)nc(N(C)C)n1	-1	74	i	66	.	-0.37	.
CCOC(=O)C1=C(C)NC2=C(C(=O)CC(C)(C)C2)C1c1ccc(O)c(OCC)c1 (configuration not stated)	.	.	.	.	.	-0.79	.
